IL1B secr inh: inhibitors of inflammasome signaling (IL-1 beta secretion) | THP-1 LPS/ATP IL-1B secretion, AlphaLISA, 16 h; stronger effect = lower value | activity change, % at 57.5 µM | 360,000 tested, 4.7% active; in the data active = activity change below about -50%; inconclusive = mostly about -30% to -49%
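Secreted IL-1B measured by AlphaLISA bead assay after 16 h compound exposure of THP-1 cells; compounds (final up to 57.5 uM) added 1 h before LPS (250 ng/mL) and ATP (1.25 mM) stimulation; lower signal means less secretion.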
DT40 TDP1 CPT: growth inhibition of DT40 Tdp1-/-;hTDP1 cells with camptothecin (screen for TDP1 inhibitors); chicken DT40 Tdp1-/-;hTDP1 cells + 20 nM CPT, ATP luminescence, 48 h; Potency, µM (titrated, usually from 46.2 µM), without a hit: at the highest dose activity change, negative = growth inhibition, usual class: inhibitors; 420,000 tested, 12% active; also: potency is read from the fitted curve at half-maximal effect; nearly all actives have a fitted effect of over 55% in size
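Chicken DT40 Tdp1-/- cells complemented with human TDP1, 400 cells/well, exposed to compounds plus 20 nM camptothecin for at least 48 h at 37 C; viability read as ATP content by CellTiter-Glo luminescence.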
Giardia killer: Giardia lamblia killing. activity change, % at 7.66 µM, hits read low. 340,000 tested, 0.15% active. Giardia lamblia trophozoite viability; in the data active = activity change below about -80%; inconclusive = between about -30% and that limit;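 also: parasites exposed to compound for two days anaerobically before the ATP read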
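Giardia lamblia trophozoites (100 cells/well) were incubated with compounds for 48 h at 37 deg C under anaerobic conditions. Viability was read as ATP content by one-step luminescence after 15-30 min at room temperature.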
ELG1 DNA repair: ELG1-dependent DNA repair inhibition; HEK293T ELG1-luciferase reporter, luminescence, 16 h; DNA damage induced by 5-fluorouridine; Potency, µM (highest dose often 46.1 µM), for the others: at the highest dose activity change, negative = inhibition, actives largely listed as inhibitors; 330,000 tested, 2.3% active; also: potency is read from the fitted curve at half-maximal effect; nearly all actives have a fitted effect of over 55% in size
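Cells (2,000 per well) received 5-fluorouridine plus test compound or DMSO and were incubated 16 hr at 37 °C, 5% CO2. Luciferase activity was read by luminescence 30 min after ONE-Glo addition; signal suppression marked inhibition of damage-induced ELG1 function.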
TDP1 cell noCPT: qHTS for Inhibitors of human tyrosyl-DNA phosphodiesterase 1 (TDP1): qHTS in cells in absence of CPT. DT40 Tdp1-/- hTDP1 cells, no CPT, ATP luminescence, 48 h. Potency, µM (top dose mostly 46.2 µM), without a hit: top-dose activity change, negative = growth inhibition, most hits filed as inhibitors. 420,000 tested, 15% active; also: potency is read from the fitted curve at half-maximal effect; nearly all actives have a fitted effect of over 55% in size
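Camptothecin absent (DMSO only). Human TDP1-complemented DT40 knockout cells, 400 cells/well, 37 °C for minimum 48 hr; ATP measured via CellTiter-Glo, 30 min dark incubation, luminescence.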
TDP1 inh: blocks human tyrosyl-DNA phosphodiesterase 1; Potency, µM (top dose mostly 130 µM), without a hit: at the top dose activity change, negative = inhibition, actives largely listed as inhibitors; recombinant TDP1, AlphaScreen DNA substrate cleavage; Q9NUW8; AID 485290; 350,000 tested, 0.28% active; also: potency is read from the fitted curve at half-maximal effect; nearly all actives have a fitted effect of over 40% in size
Target sequence (Q9NUW8 whole entry, looked up): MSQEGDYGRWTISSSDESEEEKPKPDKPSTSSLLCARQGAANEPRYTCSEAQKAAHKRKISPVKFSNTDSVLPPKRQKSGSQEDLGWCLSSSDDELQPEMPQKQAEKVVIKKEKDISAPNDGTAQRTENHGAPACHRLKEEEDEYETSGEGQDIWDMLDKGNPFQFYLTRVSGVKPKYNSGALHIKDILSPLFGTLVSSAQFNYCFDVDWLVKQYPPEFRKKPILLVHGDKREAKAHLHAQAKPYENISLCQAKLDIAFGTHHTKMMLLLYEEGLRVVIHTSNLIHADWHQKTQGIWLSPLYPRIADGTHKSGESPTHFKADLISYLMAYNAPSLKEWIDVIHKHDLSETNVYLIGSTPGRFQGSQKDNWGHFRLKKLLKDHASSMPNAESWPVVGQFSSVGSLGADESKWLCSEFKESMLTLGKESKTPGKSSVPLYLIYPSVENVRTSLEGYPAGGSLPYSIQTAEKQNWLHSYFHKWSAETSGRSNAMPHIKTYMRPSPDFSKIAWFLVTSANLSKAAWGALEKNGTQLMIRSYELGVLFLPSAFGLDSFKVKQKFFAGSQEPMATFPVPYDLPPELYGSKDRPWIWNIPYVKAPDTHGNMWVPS
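AlphaScreen read-out: signal falls as enzyme removes the 3' tyrosine-FITC from a 5'-biotinylated DNA oligo (15 nM, 5 min, RT). Enzyme was E. coli-made recombinant Tdp1 at 1 nM, exposed to compound for 15 min beforehand; beads 10 ug/ml, 10 min.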
Active calls of the source: *; u = inconclusive; x = not tested or not shown; [ ] = remark or other dose. Hits are enriched below; roughly 19% of the tested compounds scored in any of these assays. Unless noted, calls follow the shape of the dose curve; as a rule, active = well fitted curve in the direction sought with a large enough effect; inconclusive = small, poorly fitted or top-dose-only effect, or another doubt; inactive = no such curve, though single readings can be large; an effect the other way counts as inactive or inconclusive. % is scaled to controls: 0 for no effect and ±100 for the full control effect.

SMILES | IL1B secr inh | DT40 TDP1 CPT | Giardia killer | ELG1 DNA repair | TDP1 cell noCPT | TDP1 inh
CCCN1C(=O)/C(=C/c2nc3ccccc3c(=O)[nH]2)c2cc(C)ccc21 | 13 | 21µM* | -2 | 21% | 8.2µM* | 9%
CCCCNC(=O)CCCn1c(=O)c2ccccc2n(CC(=O)Nc2ccccc2OCC)c1=O | x | -2% | x | x | -1% | 4%
CC1=NN(/C(=N\c2nnc(C)s2)Nc2ccccc2)[C@H](c2cccc3ccccc23)S1 | -5 | 23µM* | -4 | u | u | -1%
O=C(O)C1CC(C2CCCCN2)CN2CCCCC12 (centres undefined) | x | -2% | x | x | 3% | 12%[56.1 µM]
CC(=O)c1c(C)[nH]c(C(=O)Nc2cccc(S(=O)(=O)N3CCCCC3)c2)c1C | u | u | -15 | u | 15µM* | 6%
CCc1ccc(NC(=O)Cn2c(=O)n(-c3ccc(Cl)c(Cl)c3)c(=O)c3c(C)c(C)sc32)cc1 | x | -13% | x | x | 0% | 3%
COC(=O)c1nnc(SC)nc1C(=O)OC | x | x | x | x | x | -4%
CCc1noc(C)c1C(=O)Nc1nnc(C(CC)CC)s1 | 31 | -3% | 23 | -20% | 4% | 0%
Cc1cn2c(=O)cc(COC(=O)c3ccc(NC(=O)C(C)Oc4ccccc4)cc3)nc2s1 (centres undefined) | x | -7% | x | x | 0% | 4%
COc1cc(/C=N/n2c(C3CCCCC3)n[nH]c2=S)ccc1O | 1 | -6% | -16 | u | -24% | x
O=C(CN1CCN(Cc2cccc3ccccc23)CC1)NCCc1ccccc1 | -10 | -18% | -17 | 3% | u | x
O=c1ccc2nc3ccccc3sc-2c1 | -102* | 0.65µM* | x | x | 1.5µM* | x
COc1ccc(NC(=O)c2cccc(S(=O)(=O)Nc3ccc(Br)cc3)c2)cn1 | -80* | u | 0 | u | 23µM* | 6%
Cc1ccc(Cn2ccnc2SCC(=O)NCc2ccccc2)cc1 | x | -13% | x | x | 3% | 8%
COc1ccc(OCCn2c(C(C)Oc3ccccc3)nc3ccccc32)cc1 (centres undefined) | x | u | x | x | u | 6%
CCN(CC)C(=O)Cn1nc(-c2ccccc2O)nc1SCC(=O)Nc1ccc(OC)cc1 | -2 | -22% | -2 | u | -28% | -5%
C[C@H]1CCC/C=C/[C@@H]2C[C@H](O)C[C@H]2[C@H](O)[C@H](S(=O)c2ccc(O)cc2)CC(=O)O1 (some centres undefined) | u | 0.58µM* | -12 | x | 0.73µM* | x
COc1ccc(NC(=O)c2ccc3oc(=O)c(S(=O)(=O)c4ccc(C)cc4)cc3c2)cc1OC | x | 18% | x | x | -10% | 5%
Cn1cc(-c2cc3n(n2)CCC(=O)N3CCCC(=O)NCc2ccccc2Cl)c2ccccc21 | x | 16µM* | x | x | 13µM* | -1%
CC(=O)Nc1ccc(C(=O)N2CCCCC2c2cc(C(=O)Nc3ccccc3)no2)cc1 (centres undefined) | -1 | -27% | x | x | -16% | x
C=C(C)C(=O)OCCCCCC | x | x | x | x | x | 6%
CCCc1cnc2c(c1SCC(=O)Nc1ccc(C)c(Cl)c1)c(=O)n(C)c(=O)n2C | x | 18µM* | x | x | u | 3%
C[C@@H]1CN([C@@H](C)CO)S(=O)(=O)c2ccc(Br)cc2O[C@H]1CN(C)C(=O)C1CCC1 | -17 | u | x | x | 16µM* | x
CCC(C)NC(=O)c1ccc2c(c1)N=C(C)c1cc(C)ccc1S2 (centres undefined) | x | 3.3µM* | x | x | 5.2µM* | -5%
COc1cc2cc(CN(Cc3cccs3)C(=S)Nc3ccccc3)c(=O)[nH]c2cc1OC | 13 | u | -14 | 8.2µM* | 21µM* | -3%
SMILES | IL1B secr inh | DT40 TDP1 CPT | Giardia killer | ELG1 DNA repair | TDP1 cell noCPT | TDP1 inh
COc1ccc2sc(-c3ccc(N(C)C)cc3)c(C#Cc3cncn3C)c2c1 | -6 | 5.8µM* | -11 | -11% | 5.8µM* | 9%
CC(C)c1ccc(C2=NC(c3ccncc3)=Nc3ccc(F)cc3N2)cc1 | x | 23µM* | x | x | u | 9%
CCOCCc1nn2c(=O)cc(COC(=O)c3ccc(NC(=O)c4ccc(F)cc4)cc3)nc2s1 | x | -9% | x | x | -11% | 4%
CCOc1ccc(-n2nc3ccc(N)cc3n2)cc1 | 1 | -18% | u | u | u | x
N#Cc1cccc(NC(=O)c2cc(C3CCCCN3C(=O)CCCc3ccccc3)on2)c1 (centres undefined) | u | 23µM* | x | x | u | x
COc1cccc(NC(=O)c2cnc(SCC(=O)NCc3ccc4c(c3)OCO4)n(C)c2=O)c1 | -11 | 21µM* | 9 | u | 12µM* | x
OCC(O)C[n+]1cccc(Br)c1 (centres undefined) | x | 8% | x | x | -20% | x
CCCC(=O)Nc1ccc(C2C(=O)c3ccccc3C2=O)cc1 | -19 | 16µM* | u | u | u | x
Cc1ccnc(NC(=O)C2CCN(S(=O)(=O)c3ccc(C)c(C)c3)CC2)c1 | -84* | -4% | 2 | -8% | -20% | x
CCCC(=O)NC(Nc1cc(C(F)(F)F)ccc1Cl)C(Cl)(Cl)Cl (centres undefined) | -3 | 18µM* | 8 | -12% | 18µM* | -14%
CC(C)c1ccc(CN2CCN(C(=O)CSc3nnnn3C3CC3)CC2)cc1 | u | u | 6 | 7% | 12µM* | 1%
CCOc1cc(C2C(C#N)=C(N)OC(C)=C2C(C)=O)c(Br)c(Br)c1OC(C)C (centres undefined) | 0 | 4.6µM* | -2 | -29% | 4.6µM* | 0%[56.1 µM]
COc1ccc([C@H]2CC(=O)C=C(c3ccc4ccn(C)c4c3)C2)cc1 | u | u | 19 | u | 18µM* | 4%
Cc1ccc2c(c1)N(C(=O)CCC(=O)N1CCC(C(N)=O)CC1)CCO2 | 20 | -1% | 3 | 3% | -9% | x
CCn1nc(C)cc1-c1nnc(SCC(=O)Nc2ccccc2)n1CCCOC | x | -9% | -3 | -15% | -19% | 6%
COc1ccc(C)cc1NC(=O)CN1C(=O)c2cccc3cccc1c23 | 18 | -15% | -12 | -17% | -7% | 3%
Cn1cnnc1SCC(=O)N1CCc2ccccc2C1 | 15 | -15% | x | x | 6% | x
CC1CC(C)CN(C(=O)COC(=O)CN2C(=O)c3ccccc3C2=O)C1 (centres undefined) | 5 | 5% | -1 | 19% | 7% | 0%
COc1cccc(C(C(=O)NCC2CCCO2)N(C(=O)Cn2nnc3ccccc32)c2ccccc2C(C)=O)c1OC (centres undefined) | -6 | 0% | 10 | 4% | -3% | x
Cc1ccc(S(=O)(=O)N2CCN(C(=O)c3ccc(N4CCCCC4)c([N+](=O)[O-])c3)CC2)cc1 | -62* | u | 18 | -24% | -17% | 5%[56.1 µM]

High-throughput results: PubChem BioAssay, National Center for Advancing Translational Sciences (NCATS)
